# Measured values published in PubChem BioAssay (Tox21).
# Inconclusive results are not listed. A call without a number means that no potency is given here. Activity calls are given as the source filed them. Unless noted, calls follow the shape of the full dose curve.
# How the values were obtained:
# [1] = Nuclear factor erythroid 2-related factor 2/antioxidant responsive element (Nrf2/ARE) small molecule agonists: qHTS cell viability counter screen in human keratinocytes (AID 1919968; active = well fitted curve in the direction sought with a large enough effect in the repeat runs; an effect the other way counts as inactive or inconclusive; also: nearly all actives have a fitted effect of over 55% in size; also: potency is read from the fitted curve at half-maximal effect)
# Outline: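 Measured as CellTiter-Fluor fluorescence, this readout tracks cytotoxicity in the same wells as the ARE-luciferase screen. HaCaT reporter cells (1,500/well) received compounds after a 5 h pre-incubation and were exposed for 23 h.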
# [2] = Nuclear factor erythroid 2-related factor 2/antioxidant responsive element (Nrf2/ARE) small molecule agonists: luciferase reporter gene qHTS assay in human keratinocytes (AID 1919969); also: nearly all actives have a fitted effect of over 35% in size
# [3] = target: Gonadotropin-releasing hormone receptor (Homo sapiens) (UniProt P30968); assay: Human gonadotropin-releasing hormone receptor (GnRHR) small molecule agonists, calcium flux assay in GnRHR-HEK293 cells (AID 1920063); also: nearly all actives have a fitted effect of over 35% in size
# Chain of Gonadotropin-releasing hormone receptor (Homo sapiens) (P30968 whole entry, looked up): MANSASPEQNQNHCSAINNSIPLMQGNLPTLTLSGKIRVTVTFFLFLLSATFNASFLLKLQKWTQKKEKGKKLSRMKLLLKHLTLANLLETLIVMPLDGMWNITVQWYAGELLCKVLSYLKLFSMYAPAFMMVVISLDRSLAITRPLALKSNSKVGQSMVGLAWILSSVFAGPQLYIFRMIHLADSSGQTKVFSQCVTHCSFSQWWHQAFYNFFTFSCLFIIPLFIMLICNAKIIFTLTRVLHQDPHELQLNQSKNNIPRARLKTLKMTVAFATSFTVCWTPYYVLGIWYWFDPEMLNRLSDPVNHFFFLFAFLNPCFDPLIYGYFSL
# Outline: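 Fluorescence kinetics (480 nm excitation, 540 nm emission; 3 min, 1 s steps) report calcium mobilisation in human GnRHR-HEK293 cells in agonist mode. Dye incubation: 1 h, 37 C.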
# [4] = target: KiSS-1 receptor (Homo sapiens) (UniProt Q969F8); assay: Human kisspeptin (KISS1R) small molecule agonists, calcium flux assay in KISS1R-HEK293 cells (AID 1920064; active = well fitted curve in the direction sought with a large enough effect in the repeat runs; an effect the other way counts as inactive or inconclusive)
# Chain of KiSS-1 receptor (Homo sapiens) (Q969F8 whole entry, looked up): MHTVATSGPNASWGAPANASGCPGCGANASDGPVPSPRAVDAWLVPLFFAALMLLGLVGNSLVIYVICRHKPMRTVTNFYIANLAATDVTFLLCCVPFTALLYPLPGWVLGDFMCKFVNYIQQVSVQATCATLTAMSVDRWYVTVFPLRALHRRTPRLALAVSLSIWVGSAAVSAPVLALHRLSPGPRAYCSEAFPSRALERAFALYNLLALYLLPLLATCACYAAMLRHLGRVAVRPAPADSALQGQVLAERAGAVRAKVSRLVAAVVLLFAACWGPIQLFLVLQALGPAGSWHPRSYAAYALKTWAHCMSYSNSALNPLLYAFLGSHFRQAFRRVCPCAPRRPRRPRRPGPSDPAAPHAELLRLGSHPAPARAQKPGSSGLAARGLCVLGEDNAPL
# Outline: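 Measures KISS1R agonism through calcium-sensitive dye fluorescence in stably transfected HEK293 cells, read for 3 min after pin-tool compound delivery; 15-point titrations in triplicate.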
# [5] = G protein-coupled receptor (GPCR) small molecule agonists, calcium flux assay: HEK293 wild type cell line counter screen (AID 1920065)
# Outline: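 Readout: fluorescence at 480 nm excitation/540 nm emission, sampled at 1 s intervals for 3 min. Cells had been cultured 18 h, then dye-loaded 1 h at 37 C before compound or ATP addition.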
# [6] = p53 small molecule agonists, cell-based qHTS assay with human liver microsomes (AID 1963577);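 also: p53 response element beta-lactamase reporter cells with liver microsomes plus NADPH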
# Outline: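 Cells carrying a p53-responsive bla reporter were rested 5 h (37 C, 5% CO2) before compound transfer. Human liver microsomes plus NADPH, 0.5 mg/mL final apiece, supplied metabolism during the 16 h 37 C exposure.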
# [7] = p53 small molecule agonists, cell-based qHTS assay with human liver microsomes: qHTS cell viability counter screen (AID 1963579); also: nearly all actives have a fitted effect of over 45% in size
# Outline: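 Seed p53RE-bla cells at 4,000 per well; incubate 5 h at 37 C; add compound, human liver microsomes and NADPH; incubate 16 h at 37 C; add CellTiter-Glo; after 30 min at room temperature, read luminescence.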
# [8] = p53 small molecule agonists, cell-based qHTS assay: qHTS cell viability counter screen (AID 1963581); also: nearly all actives have a fitted effect of over 45% in size
# Outline: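 In the same plates used for the p53 bla reporter, HCT-116 cells given compounds for 16 h at 37 C received CellTiter-Glo; luminescence was recorded 30 min later at room temperature.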
# [9] = p53 small molecule agonists, cell-based qHTS assay (AID 1963582; active = well fitted activation curve with a large enough effect in the signal ratio in the repeat runs, not every such curve was filed as active; the % refers to the signal ratio)
# Outline: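 Compounds are pin-transferred in DMSO onto p53RE-bla cells and incubated 16 h at 37 C. The B/G FRET beta-lactamase substrate is then applied for 2 h at RT and fluorescence recorded.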
# [10] = target: Muscarinic acetylcholine receptor M1 (Homo sapiens) (UniProt P11229); assay: Cholinergic receptor muscarinic 1 (CHRM1) small molecule antagonists, cell-based qHTS assay (AID 1963588); also: nearly all actives have a fitted effect of over 40% in size
# Chain of Muscarinic acetylcholine receptor M1 (Homo sapiens) (P11229 whole entry, looked up): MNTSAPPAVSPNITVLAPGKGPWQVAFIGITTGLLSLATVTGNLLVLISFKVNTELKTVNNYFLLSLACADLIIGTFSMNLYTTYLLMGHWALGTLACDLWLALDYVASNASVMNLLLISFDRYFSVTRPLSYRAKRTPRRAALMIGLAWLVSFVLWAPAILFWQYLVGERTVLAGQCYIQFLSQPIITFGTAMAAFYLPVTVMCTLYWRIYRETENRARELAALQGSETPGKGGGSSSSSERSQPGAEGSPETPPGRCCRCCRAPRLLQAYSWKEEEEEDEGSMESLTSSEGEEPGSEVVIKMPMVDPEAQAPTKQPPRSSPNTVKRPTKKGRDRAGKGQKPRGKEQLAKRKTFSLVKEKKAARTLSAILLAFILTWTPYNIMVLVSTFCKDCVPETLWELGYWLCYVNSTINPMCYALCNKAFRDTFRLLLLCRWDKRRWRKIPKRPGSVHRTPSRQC
# Outline: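 CHRM1-CHO calcium-flux assay, antagonist mode. Cells were seeded 18 h, dye-loaded 1 h at 37 C and given compound for 5 min at RT, then acetylcholine was added at 50nM. FDSS fluorescence was read 3 min; 15 concentrations, three runs.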
# [11] = target: Muscarinic acetylcholine receptor M1 (Homo sapiens) (UniProt P11229); assay: Cholinergic receptor muscarinic 1 (CHRM1) small molecule agonists, cell-based qHTS assay (AID 1963589); also: nearly all actives have a fitted effect of over 35% in size
# Outline: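 Each compound was tested at 15 concentrations across three independent runs on dye-loaded CHO cells stably expressing human CHRM1, reading intracellular calcium fluorescence kinetically at 1 sec intervals.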
# [12] = cAMP Responsive Elements (CRE) small molecule agonists, cell-based qHTS assay (AID 1963590)
# Outline: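 Cell line: CRE-bla HEK 293T; medium DMEM/10% dialyzed FBS/0.1 mM NEAA/1 mM pyruvate/25 mM HEPES; 3 h compound exposure; beta-lactamase FRET readout after 2 h substrate loading at RT.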
# [13] = cAMP Responsive Elements (CRE) small molecule antagonists, cell-based qHTS assay (AID 1963591; active = well fitted inhibition curve with a large enough effect in the signal ratio in the repeat runs, not every such curve was filed as active; the % refers to the signal ratio; also: potency is read from the fitted curve at half-maximal effect)
# Outline: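 Inhibition of NKH477-driven (0.25 uM final) CRE-beta-lactamase signal in HEK293T cells, 3 h compound exposure at 37 °C, detected by FRET substrate fluorescence.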
# [14] = target: Beta-2 adrenergic receptor (Homo sapiens) (UniProt P07550); assay: Adrenergic beta2 receptor (ADRB2) small molecule antagonists, cell-based qHTS assay (AID 1963592); also: nearly all actives have a fitted effect of over 50% in size; also: potency is read from the fitted curve at half-maximal effect
# Chain of Beta-2 adrenergic receptor (Homo sapiens) (P07550 whole entry, looked up): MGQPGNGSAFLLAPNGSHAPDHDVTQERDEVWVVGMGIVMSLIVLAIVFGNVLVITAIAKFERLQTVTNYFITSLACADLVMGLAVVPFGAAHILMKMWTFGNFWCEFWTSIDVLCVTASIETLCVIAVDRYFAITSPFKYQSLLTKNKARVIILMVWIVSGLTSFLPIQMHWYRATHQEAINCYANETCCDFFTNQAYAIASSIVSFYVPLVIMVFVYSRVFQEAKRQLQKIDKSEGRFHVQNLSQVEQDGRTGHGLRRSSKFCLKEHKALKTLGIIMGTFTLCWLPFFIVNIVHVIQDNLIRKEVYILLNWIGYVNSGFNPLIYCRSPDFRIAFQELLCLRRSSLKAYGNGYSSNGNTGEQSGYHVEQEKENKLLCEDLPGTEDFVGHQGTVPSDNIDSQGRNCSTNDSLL
# Outline: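 Cells (CHO, stable ADRB2 overexpression) incubated 18-20hr at 37C; compounds added from DMSO; agonist mix (1nM isoproterenol, 100uM IBMX, 25uM Ro-20-1724) added; 0.5hr RT; d2-cAMP and anti-cAMP-cryptate added; 1hr RT; 665/615 nm read.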
# [15] = target: D(2) dopamine receptor (Homo sapiens) (UniProt P14416); assay: Dopamine D2 receptor (DRD2) small molecule agonists, cell-based qHTS assay (AID 1963594); also: nearly all actives have a fitted effect of over 35% in size
# Chain of D(2) dopamine receptor (Homo sapiens) (P14416 whole entry, looked up): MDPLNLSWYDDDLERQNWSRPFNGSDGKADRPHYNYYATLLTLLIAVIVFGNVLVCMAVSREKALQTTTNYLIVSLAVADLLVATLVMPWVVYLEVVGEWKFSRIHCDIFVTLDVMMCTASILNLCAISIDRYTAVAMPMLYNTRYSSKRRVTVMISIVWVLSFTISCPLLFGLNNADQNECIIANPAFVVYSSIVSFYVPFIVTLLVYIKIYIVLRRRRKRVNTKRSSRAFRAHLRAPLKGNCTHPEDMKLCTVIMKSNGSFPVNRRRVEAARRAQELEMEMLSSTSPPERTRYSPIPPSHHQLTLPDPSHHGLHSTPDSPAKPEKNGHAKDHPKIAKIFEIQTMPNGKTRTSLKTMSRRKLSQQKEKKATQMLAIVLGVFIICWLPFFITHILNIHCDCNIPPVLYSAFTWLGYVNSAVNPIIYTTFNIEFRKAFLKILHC
# Outline: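 HEK293 cells stably expressing DRD2 were cultured 24 h at 37 C, then given Ro20-1724 (0.1 mM final) and compounds for 10 min at room temperature. NKH477 (200nM) was then added for 30 min. cAMP was read by HTRF.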
# [16] = target: D(2) dopamine receptor (Homo sapiens) (UniProt P14416); assay: Dopamine D2 receptor (DRD2) small molecule antagonists, cell-based qHTS assay (AID 1963595; active = well fitted inhibition curve with a large enough effect in the signal ratio in the repeat runs, with a control signal flat; the % refers to the signal ratio; also: potency is read from the fitted curve at half-maximal effect)
# Outline: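 Cells were plated and grown for 24 h at 37 °C. Ro20-1724 (0.1 mM final) went in first, then compound for 10 min. NKH477 (200 nM) with quinpirole (12 nM) followed for 30 min at RT, then HTRF detection reagents for 1 h.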
# [17] = p53 small molecule agonists, cell-based qHTS assay with rat liver microsomes: qHTS cell viability counter screen (AID 1963580); also: nearly all actives have a fitted effect of over 45% in size
# Outline: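 p53RE-bla HCT-116 cells (4,000/well) rested 5 h at 37 C, then given Tox21 compounds in DMSO with rat liver microsomes (0.5 mg/mL final) plus NADPH (0.5 mg/mL final) for 16 h at 37 C. Viability read by CellTiter-Glo luminescence after 30 min at room temperature.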
# [18] = target: 5-hydroxytryptamine receptor 2A (Homo sapiens) (UniProt P28223); assay: 5-hydroxytryptamine receptor 2A (HTR2A) small molecule agonists, cell-based qHTS assay (AID 1963587); also: nearly all actives have a fitted effect of over 30% in size
# Chain of 5-hydroxytryptamine receptor 2A (Homo sapiens) (P28223 whole entry, looked up): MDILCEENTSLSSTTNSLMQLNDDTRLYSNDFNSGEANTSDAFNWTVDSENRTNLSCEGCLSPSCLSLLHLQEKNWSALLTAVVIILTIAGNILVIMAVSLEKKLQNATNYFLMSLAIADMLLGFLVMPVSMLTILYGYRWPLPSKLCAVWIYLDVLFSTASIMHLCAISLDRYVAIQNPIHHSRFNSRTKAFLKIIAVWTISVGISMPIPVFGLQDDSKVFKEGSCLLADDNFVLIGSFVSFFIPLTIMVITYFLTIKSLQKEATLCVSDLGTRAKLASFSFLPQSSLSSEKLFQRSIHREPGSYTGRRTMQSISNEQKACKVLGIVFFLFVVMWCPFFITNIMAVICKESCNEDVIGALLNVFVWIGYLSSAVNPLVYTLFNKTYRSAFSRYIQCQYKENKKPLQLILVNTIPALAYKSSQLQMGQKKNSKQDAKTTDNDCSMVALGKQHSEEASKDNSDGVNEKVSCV
# Outline: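 HTR2A-CHO cells, plated 18 h at 37 C/5% CO2, dye-loaded 1 h at 37 C; compounds in DMSO added by pin tool (agonist mode). Intracellular calcium flux read as kinetic fluorescence on FDSS over 2 min at 1 s intervals.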
# [19] = target: 5-hydroxytryptamine receptor 2A (Homo sapiens) (UniProt P28223); assay: 5-hydroxytryptamine receptor 2A (HTR2A) small molecule antagonists, cell-based qHTS assay (AID 1963586); also: nearly all actives have a fitted effect of over 45% in size
# Outline: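 Antagonist-mode intracellular calcium assay: DOI (4 nM) added after 5 min compound pre-incubation at room temperature to dye-loaded HTR2A-CHO cells. Fluorescence followed for 3 min, sampled every second.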
Structure (SMILES),Potency [1],Potency [2],Potency [3],Potency [4],Potency [5],Potency [6],Potency [7],Potency [8],Potency [9],Potency [10],Potency [11],Potency [12],Potency [13],Potency [14],Potency [15],Potency [16],Potency [17],Potency [18],Potency [19]
Clc1ccc2c(c1)Nc1ccccc1S2,inactive,inactive,inactive,inactive,inactive,inactive,inactive,inactive,inactive,inactive,inactive,inactive,inactive,inactive,inactive,inactive,,,
COc1cccc(OC)c1,inactive,inactive,inactive,inactive,inactive,inactive,,inactive,inactive,inactive,inactive,,inactive,inactive,inactive,inactive,inactive,inactive,
CN(C)CCC=C1c2ccccc2CCc2ccccc21,inactive,inactive,inactive,inactive,inactive,inactive,inactive,,,,,inactive,inactive,24.3 µM (active),inactive,27.3 µM (active),inactive,,
CC[C@H]1CN2CCc3cc(OC)c(OC)cc3[C@@H]2C[C@@H]1C[C@H]1NCCc2cc(OC)c(OC)cc21,274 nM (active),inactive,inactive,inactive,inactive,inactive,inactive,inactive,inactive,,,inactive,1.68 µM (active),inactive,inactive,inactive,inactive,,
O=c1[nH]c(=O)n([C@H]2CCCO2)cc1F,inactive,inactive,inactive,inactive,inactive,inactive,inactive,inactive,inactive,,,inactive,inactive,inactive,,,inactive,,
Cc1cc(O)cc2c1O[C@](C)(CCC[C@H](C)CCC[C@H](C)CCCC(C)C)CC2,inactive,inactive,inactive,inactive,inactive,inactive,inactive,,inactive,inactive,inactive,inactive,inactive,inactive,inactive,,inactive,inactive,inactive
CC(C)c1ccc2c(C(C)C)cc(C(C)C)c(S(=O)(=O)O)c2c1,inactive,inactive,inactive,inactive,inactive,inactive,inactive,inactive,inactive,inactive,inactive,inactive,inactive,inactive,inactive,,,inactive,inactive
CCOC(=O)[C@H](CCc1ccccc1)N[C@@H](C)C(=O)N1C(=O)N(C)C[C@H]1C(=O)O,inactive,inactive,inactive,inactive,inactive,inactive,inactive,inactive,,inactive,inactive,inactive,inactive,inactive,,inactive,inactive,inactive,inactive
